Results filed as inconclusive are left out. Some structures have more than one record in an assay (separate samples or runs), and their calls can disagree. Activity calls are given as the source filed them. Rule for the calls, unless noted: active = hit-call score of the fitted dose curve at least 0.9, where 1 is the maximum; inactive = score below 0.9.
Tests used:
[1] = BSK_4H_Eotaxin3: BioMAP Diversity Plus: 4H Assay for Eotaxin 3 Biomarker Activity (AID 2283000); conditions: primary human endothelial cells (HUVEC); actives raise or lower the signal
In short: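 Eotaxin-3 (CCL26) levels were measured by ELISA in HUVEC primary cultures 24 h post-dosing. Gain or loss of signal was fitted in both directions, with DMSO serving as baseline and negative control.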

[2] = target: human Peroxisome Proliferator-activated Receptor delta (PPARd), PPARD (gene 5467) (UniProt Q03181); assay: ATG_PPARd_TRANS: Attagene TRANS-FACTORIAL HepG2 Assay for human Peroxisome Proliferator-activated Receptor delta (PPARd) (AID 2283002; active = hit-call score of the fitted dose curve at least 0.9, where 1 is the maximum)
In short: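 Transient HepG2 transfection (multiple GAL4-UAS RTUs, chimeric receptor-Gal4); 24 h dosing; total RNA → oligo(dT) RT → PCR → 6-FAM primer extension → HpaI cut → CE. Positive direction vs DMSO.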

[3] = read-out: Intercellular Adhesion Molecule 1 (ICAM1), ICAM1 (gene 3383); assay: BSK_3C_ICAM1: BioMAP Diversity Plus: 3C Assay for Intercellular Adhesion Molecule 1 (ICAM1) Biomarker Activity (AID 2283003); conditions: primary human endothelial cells (HUVEC); actives raise or lower the signal
In short: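 Using DMSO as baseline, bidirectional curve fitting was applied to ICAM-1 ELISA signals from HUVEC in the 3C system, measured 24 h after compound addition.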

[4] = target: human Retinoic Acid Receptor beta (RARb), RARB (gene 5915) (UniProt P10826); assay: ATG_RARb_TRANS: Attagene TRANS-FACTORIAL HepG2 Assay for human Retinoic Acid Receptor beta (AID 2283004; active = hit-call score of the fitted dose curve at least 0.9, where 1 is the maximum)
In short: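 HepG2 cells were transiently transfected with GAL4-UAS reporter units that report activity of exogenous chimeric NR-Gal4 proteins, then exposed to compound for 24 h. Reporter mRNA was quantified by RT-PCR with capillary electrophoresis fluorescence, as gain of signal over DMSO.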

[5] = target: Retinoic acid receptor alpha (Homo sapiens) (UniProt P10276); assay: ATG_RARa_TRANS: Attagene TRANS-FACTORIAL HepG2 Assay for human Retinoic Acid Receptor alpha (RARa) (AID 2283005; active = hit-call score of the fitted dose curve at least 0.9, where 1 is the maximum)
In short: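 Reporter transcripts, measured by RT-PCR with fluorescent labeling and capillary electrophoresis after 24 h dosing, reflect activity of an exogenous human RARa–GAL4 fusion in transiently transfected HepG2. Fitted for increase relative to DMSO.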

[6] = BSK_3C_Proliferation: Cell Proliferation Assessment in the BioMAP Diversity Plus: 3C Assay (AID 2283006); conditions: primary human endothelial cells (HUVEC);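 for AC50: potency may reflect either rise or fall in cell number versus DMSO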
In short: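 Measured here: sulforhodamine B (0.1%) staining of TCA-fixed sub-confluent umbilical vein endothelial cultures 48 h post-dosing, absorbance 560 nm. DMSO served as negative control and baseline; both signal gain and loss were modelled.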

[7] = target: Nuclear receptor subfamily 1 group I member 2 (Homo sapiens) (UniProt O75469); assay: ATG_PXR_TRANS: Attagene TRANS-FACTORIAL HepG2 Assay for human Pregnane X Receptor (PXR) (AID 2283008; active = hit-call score of the fitted dose curve at least 0.9, where 1 is the maximum)
In short: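 HepG2 transfected (FuGene 6) with GAL4-UAS reporter units + PXR-Gal4 chimera; dosed 24 h. Total RNA → oligo(dT) RT → PCR → 6-FAM primer extension → HpaI cut → CE. Gain-of-signal vs DMSO.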

[8] = target: human Retinoic Acid Receptor gamma (RARg), RARG (gene 5916) (UniProt P13631); assay: ATG_RARg_TRANS: Attagene TRANS-FACTORIAL HepG2 Assay for human Retinoic Acid Receptor gamma (RARg) (AID 2283009; active = hit-call score of the fitted dose curve at least 0.9, where 1 is the maximum)
In short: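 Gain-of-signal relative to DMSO is reported from fluorescent capillary electrophoresis of RT-PCR reporter products. These came from HepG2 cells expressing transfected RARg-GAL4 chimeras with UAS reporters, harvested 24 h after dosing.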

[9] = target: human RAR-related Orphan Receptor beta (RORb), RORB (gene 6096) (UniProt Q92753); assay: ATG_RORb_TRANS: Attagene TRANS-FACTORIAL HepG2 Assay for human RAR-related Orphan Receptor beta (RORb) (AID 2283010; active = hit-call score of the fitted dose curve at least 0.9, where 1 is the maximum)
In short: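 Multiplexed transcription-factor reporter assay: HepG2 cells transiently carrying NR-Gal4/GAL4-UAS constructs, 24 h treatment, mRNA quantified by RT-PCR plus capillary electrophoresis fluorescence; activity scored as induction over DMSO.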

[10] = target: Retinoic acid receptor RXR-alpha (Homo sapiens) (UniProt P19793); assay: ATG_RXRa_TRANS: Attagene TRANS-FACTORIAL HepG2 Assay for human Retinoid X Receptor alpha (RXRa) (AID 2283012; active = hit-call score of the fitted dose curve at least 0.9, where 1 is the maximum)
In short: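 Chimeric NR-GAL4 trans-activation in HepG2, 24 h treatment; reporter transcripts quantified by fluorescence on capillary electrophoresis, analysed for upward change from DMSO.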

[11] = target: human Retinoid X Receptor beta (RXRb), RXRB (gene 6257) (UniProt P28702); assay: ATG_RXRb_TRANS: Attagene TRANS-FACTORIAL HepG2 Assay for human Retinoid X Receptor beta (RXRb) (AID 2283013; active = hit-call score of the fitted dose curve at least 0.9, where 1 is the maximum)
In short: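 After a 24 h incubation with test chemical, transfected HepG2 cells carrying NR-Gal4 fusions and GAL4-UAS reporter transcription units yield RNA whose reporter cDNA is FAM-labelled, HpaI-cut and sized by capillary electrophoresis; increases over DMSO are scored.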

[12] = target: human Thyroid Receptor alpha (THRa1), THRA (gene 7067) (UniProt P10827); assay: ATG_THRa1_TRANS: Attagene TRANS-FACTORIAL HepG2 Assay for human Thyroid Receptor alpha (THRa1) (AID 2283014; active = hit-call score of the fitted dose curve at least 0.9, where 1 is the maximum)
In short: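 HepG2 cells transiently transfected with chimeric NR-Gal4 and GAL4-UAS reporter units, dosed 24 h. Reporter mRNA quantified by RT-PCR, fluorescent labeling, HpaI digestion and capillary electrophoresis; gain-of-signal fit versus DMSO.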

[13] = read-out: E-selectin (Homo sapiens) (UniProt P16581); assay: BSK_3C_Eselectin: BioMAP Diversity Plus: 3C Assay for Eselectin Biomarker Activity (AID 2283015); conditions: primary human endothelial cells (HUVEC); actives raise or lower the signal
In short: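 Primary human umbilical vein endothelial cells (3C system), read 24 h after compound addition; E-selectin measured by ELISA. Bidirectional curve fitting against DMSO baseline; cytotoxicity by parallel SRB total-protein staining.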

[14] = read-out: Interleukin-1 alpha (IL1a), IL1A (gene 3552); assay: BSK_BE3C_IL1a: BioMAP Diversity Plus: BE3C Assay for Interleukin-1 alpha (IL1a) Biomarker Activity (AID 2283016); conditions: primary human bronchial epithelial cells; actives raise or lower the signal
In short: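 Measured in human lung primary bronchial epithelial cells: IL-1a by ELISA at 24 h after dosing, with bidirectional fitting against DMSO.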

[15] = read-out: Monocyte Chemoattractant Protein-1 (MCP1), CCL2 (gene 6347); assay: BSK_3C_MCP1: BioMAP Diversity Plus: 3C Assay for Monocyte Chemoattractant Protein-1 (MCP1) Biomarker Activity (AID 2283017); conditions: primary human endothelial cells (HUVEC); actives raise or lower the signal
In short: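 Human umbilical vein endothelial cells (3C system) exposed to chemicals for 24 h; MCP-1 quantified by ELISA against the DMSO baseline with bidirectional fitting, and parallel SRB staining used to assess cytotoxicity.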

[16] = read-out: Monocyte Chemoattractant Protein-1 (MCP1), CCL2 (gene 6347); assay: BSK_4H_MCP1: BioMAP Diversity Plus: 4H Assay for Monocyte Chemoattractant Protein-1 (MCP1) Biomarker Activity (AID 2283018); conditions: primary human endothelial cells (HUVEC); actives raise or lower the signal
In short: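 Primary human umbilical vein endothelium is exposed to chemical for 24 h before MCP-1 is assayed by ELISA. Concentration-response fitted bidirectionally relative to DMSO.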

[17] = read-out: Human Leukocyte Antigen - DR isotype (HLADR), HLA-DRA (gene 3122); assay: BSK_3C_HLADR: BioMAP Diversity Plus: 3C Assay for Human Leukocyte Antigen - DR isotype (HLADR) Biomarker Activity (AID 2283019); conditions: primary human endothelial cells (HUVEC); actives raise or lower the signal
In short: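 HUVEC monoculture, HLA-DR measured by ELISA 24 h after chemical dosing. Fitted bidirectionally against DMSO baseline; parallel SRB staining assessed cytotoxicity, with 3C proliferation read by SRB at 48 h.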

[18] = target: Peroxisome proliferator-activated receptor gamma (Homo sapiens) (UniProt P37231); assay: ATG_PPARg_TRANS: Attagene TRANS-FACTORIAL HepG2 Assay for human Peroxisome Proliferator-activated Receptor-gamma (PPARg) (AID 2283007; active = hit-call score of the fitted dose curve at least 0.9, where 1 is the maximum)
In short: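 Gain-of-signal endpoint relative to DMSO, derived from reporter mRNA levels quantified by RT-PCR and capillary electrophoresis. Cells were HepG2 transiently expressing a chimeric NR-Gal4 construct with GAL4-UAS reporters, exposed to chemicals for 24 h.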

[19] = target: human RAR-related Orphan Receptor gamma (RORg), RORC (gene 6097) (UniProt P51449); assay: ATG_RORg_TRANS: Attagene TRANS-FACTORIAL HepG2 Assay for human RAR-related Orphan Receptor gamma (RORg) (AID 2283011; active = hit-call score of the fitted dose curve at least 0.9, where 1 is the maximum)
In short: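 HepG2 cells transiently transfected with GAL4-UAS reporter units and chimeric RORg-Gal4 construct; after 24 h chemical exposure, reporter mRNA measured by RT-PCR with fluorescent capillary electrophoresis, gain of signal fitted against DMSO.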

[20] = target: human Peroxisome Proliferator-activated Receptor alpha (PPARa), PPARA (gene 5465) (UniProt Q07869); assay: ATG_PPARa_TRANS: Attagene TRANS-FACTORIAL HepG2 Assay for human Peroxisome Proliferator-activated Receptor alpha (PPARa) (AID 2283001; active = hit-call score of the fitted dose curve at least 0.9, where 1 is the maximum)
In short: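 Transfected HepG2 cells treated with test chemical for 24 h. RNA isolated, reverse-transcribed with oligo(dT), PCR-amplified, FAM-labelled and HpaI-digested. Fragments sized by capillary electrophoresis; gain-of-signal fit relative to DMSO.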

Measured: AC50

E-selectin (Homo sapiens), sequence (P16581 whole entry, looked up): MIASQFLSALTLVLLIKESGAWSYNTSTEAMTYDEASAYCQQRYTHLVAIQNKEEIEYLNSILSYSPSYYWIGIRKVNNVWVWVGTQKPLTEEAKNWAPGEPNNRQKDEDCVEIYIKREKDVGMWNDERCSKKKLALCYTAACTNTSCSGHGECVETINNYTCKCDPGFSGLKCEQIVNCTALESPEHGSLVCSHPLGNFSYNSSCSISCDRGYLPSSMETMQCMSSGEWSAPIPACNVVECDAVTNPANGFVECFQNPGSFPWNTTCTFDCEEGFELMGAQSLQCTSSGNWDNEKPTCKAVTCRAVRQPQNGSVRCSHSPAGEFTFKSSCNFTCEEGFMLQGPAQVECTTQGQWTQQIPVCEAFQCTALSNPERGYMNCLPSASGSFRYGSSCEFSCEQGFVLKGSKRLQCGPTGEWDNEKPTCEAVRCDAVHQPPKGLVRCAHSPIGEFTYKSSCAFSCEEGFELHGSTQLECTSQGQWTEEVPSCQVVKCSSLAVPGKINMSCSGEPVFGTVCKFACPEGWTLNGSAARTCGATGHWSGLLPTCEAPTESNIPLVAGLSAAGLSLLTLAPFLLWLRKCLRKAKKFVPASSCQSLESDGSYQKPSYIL
Retinoic acid receptor alpha (Homo sapiens), sequence (P10276 whole entry, looked up, the tested form may be a part): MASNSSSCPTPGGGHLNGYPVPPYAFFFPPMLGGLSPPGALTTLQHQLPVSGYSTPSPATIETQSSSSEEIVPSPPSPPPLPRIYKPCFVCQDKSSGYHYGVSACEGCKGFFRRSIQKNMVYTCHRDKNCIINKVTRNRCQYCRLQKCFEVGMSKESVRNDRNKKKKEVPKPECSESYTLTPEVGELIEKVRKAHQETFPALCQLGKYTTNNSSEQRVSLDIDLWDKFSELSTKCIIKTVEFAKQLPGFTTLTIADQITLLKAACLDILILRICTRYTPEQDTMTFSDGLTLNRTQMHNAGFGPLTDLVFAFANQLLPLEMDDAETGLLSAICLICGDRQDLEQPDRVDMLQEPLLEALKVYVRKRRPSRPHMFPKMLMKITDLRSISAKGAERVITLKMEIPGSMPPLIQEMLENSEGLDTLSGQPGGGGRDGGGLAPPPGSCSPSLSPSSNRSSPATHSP
human RAR-related Orphan Receptor beta (RORb), RORB (gene 6096), sequence (Q92753 whole entry, looked up, the tested form may be a part): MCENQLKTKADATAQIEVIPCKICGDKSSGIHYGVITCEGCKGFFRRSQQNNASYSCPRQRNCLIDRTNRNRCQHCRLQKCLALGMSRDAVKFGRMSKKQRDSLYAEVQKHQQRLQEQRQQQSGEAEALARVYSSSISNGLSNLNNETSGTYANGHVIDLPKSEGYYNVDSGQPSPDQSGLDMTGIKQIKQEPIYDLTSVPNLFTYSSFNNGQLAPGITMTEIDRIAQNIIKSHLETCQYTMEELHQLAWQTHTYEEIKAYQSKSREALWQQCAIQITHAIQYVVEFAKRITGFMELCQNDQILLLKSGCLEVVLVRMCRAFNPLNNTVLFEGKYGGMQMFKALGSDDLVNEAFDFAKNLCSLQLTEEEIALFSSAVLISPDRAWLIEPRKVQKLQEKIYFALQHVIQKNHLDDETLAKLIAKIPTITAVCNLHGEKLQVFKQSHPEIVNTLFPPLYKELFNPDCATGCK
Peroxisome proliferator-activated receptor gamma (Homo sapiens), sequence (P37231 whole entry, looked up, the tested form may be a part): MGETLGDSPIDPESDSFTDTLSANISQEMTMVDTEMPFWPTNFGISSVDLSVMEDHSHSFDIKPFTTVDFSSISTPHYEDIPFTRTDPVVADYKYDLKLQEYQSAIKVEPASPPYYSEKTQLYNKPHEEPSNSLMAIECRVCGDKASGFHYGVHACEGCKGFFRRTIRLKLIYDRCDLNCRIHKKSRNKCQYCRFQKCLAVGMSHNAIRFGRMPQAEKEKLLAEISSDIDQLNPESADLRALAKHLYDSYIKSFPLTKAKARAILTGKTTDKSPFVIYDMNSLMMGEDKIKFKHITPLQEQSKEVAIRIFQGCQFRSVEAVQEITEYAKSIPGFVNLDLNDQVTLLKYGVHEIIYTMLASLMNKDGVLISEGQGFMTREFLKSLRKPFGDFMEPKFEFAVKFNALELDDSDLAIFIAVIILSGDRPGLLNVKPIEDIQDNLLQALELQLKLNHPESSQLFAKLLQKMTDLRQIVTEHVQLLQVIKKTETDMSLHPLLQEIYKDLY
Retinoic acid receptor RXR-alpha (Homo sapiens), sequence (P19793 whole entry, looked up, the tested form may be a part): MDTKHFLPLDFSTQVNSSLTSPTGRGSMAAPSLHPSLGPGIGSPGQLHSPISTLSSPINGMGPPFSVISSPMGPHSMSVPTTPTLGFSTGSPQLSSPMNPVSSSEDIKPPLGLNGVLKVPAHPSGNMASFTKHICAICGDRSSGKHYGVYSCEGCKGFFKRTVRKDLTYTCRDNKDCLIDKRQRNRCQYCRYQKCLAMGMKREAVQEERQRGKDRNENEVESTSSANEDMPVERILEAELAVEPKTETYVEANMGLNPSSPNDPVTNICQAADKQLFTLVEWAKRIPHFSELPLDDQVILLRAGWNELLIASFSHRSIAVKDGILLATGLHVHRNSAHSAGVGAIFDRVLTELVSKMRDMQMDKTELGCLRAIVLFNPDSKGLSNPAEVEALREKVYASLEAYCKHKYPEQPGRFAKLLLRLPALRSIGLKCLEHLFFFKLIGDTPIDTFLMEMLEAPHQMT
human Peroxisome Proliferator-activated Receptor alpha (PPARa), PPARA (gene 5465), sequence (Q07869 whole entry, looked up, the tested form may be a part): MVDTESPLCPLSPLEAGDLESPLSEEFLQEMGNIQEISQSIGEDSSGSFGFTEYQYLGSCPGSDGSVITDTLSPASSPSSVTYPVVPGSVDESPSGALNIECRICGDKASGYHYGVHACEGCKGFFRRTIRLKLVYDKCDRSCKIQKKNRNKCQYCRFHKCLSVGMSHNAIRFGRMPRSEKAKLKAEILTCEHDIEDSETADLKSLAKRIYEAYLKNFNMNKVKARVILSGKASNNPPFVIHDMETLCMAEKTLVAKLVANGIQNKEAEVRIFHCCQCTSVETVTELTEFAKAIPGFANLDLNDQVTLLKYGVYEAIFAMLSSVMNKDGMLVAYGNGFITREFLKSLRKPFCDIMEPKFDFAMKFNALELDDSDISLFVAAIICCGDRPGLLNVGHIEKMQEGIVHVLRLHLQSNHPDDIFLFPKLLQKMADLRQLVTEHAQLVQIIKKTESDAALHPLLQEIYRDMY
human Retinoid X Receptor beta (RXRb), RXRB (gene 6257), sequence (P28702 whole entry, looked up, the tested form may be a part): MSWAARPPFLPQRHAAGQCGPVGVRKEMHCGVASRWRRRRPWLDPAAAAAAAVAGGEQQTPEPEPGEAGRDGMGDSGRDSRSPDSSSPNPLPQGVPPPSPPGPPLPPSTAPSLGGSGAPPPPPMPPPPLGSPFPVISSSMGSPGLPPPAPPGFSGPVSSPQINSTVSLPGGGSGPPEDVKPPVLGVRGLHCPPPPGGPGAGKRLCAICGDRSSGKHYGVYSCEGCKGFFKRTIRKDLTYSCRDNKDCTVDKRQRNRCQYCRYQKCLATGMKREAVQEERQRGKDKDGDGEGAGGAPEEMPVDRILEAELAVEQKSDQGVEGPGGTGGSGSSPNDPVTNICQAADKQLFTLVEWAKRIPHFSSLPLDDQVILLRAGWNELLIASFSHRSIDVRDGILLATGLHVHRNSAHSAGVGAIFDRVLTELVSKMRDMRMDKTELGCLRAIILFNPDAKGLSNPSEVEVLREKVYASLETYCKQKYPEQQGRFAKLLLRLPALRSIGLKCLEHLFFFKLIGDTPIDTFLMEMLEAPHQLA
human Retinoic Acid Receptor gamma (RARg), RARG (gene 5916), sequence (P13631 whole entry, looked up, the tested form may be a part): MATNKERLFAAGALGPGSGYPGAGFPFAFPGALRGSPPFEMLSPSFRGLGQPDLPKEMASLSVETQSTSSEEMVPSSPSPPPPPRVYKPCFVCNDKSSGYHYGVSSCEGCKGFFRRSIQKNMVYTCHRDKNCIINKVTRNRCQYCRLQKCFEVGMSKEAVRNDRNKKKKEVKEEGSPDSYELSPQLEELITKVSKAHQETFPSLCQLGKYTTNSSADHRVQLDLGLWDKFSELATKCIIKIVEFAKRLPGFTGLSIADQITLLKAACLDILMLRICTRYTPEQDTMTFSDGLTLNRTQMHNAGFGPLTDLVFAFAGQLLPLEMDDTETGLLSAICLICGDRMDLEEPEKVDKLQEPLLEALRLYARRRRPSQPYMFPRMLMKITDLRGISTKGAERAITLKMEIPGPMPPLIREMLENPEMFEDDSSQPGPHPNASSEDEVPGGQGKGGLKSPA
Nuclear receptor subfamily 1 group I member 2 (Homo sapiens), sequence (O75469 whole entry, looked up, the tested form may be a part): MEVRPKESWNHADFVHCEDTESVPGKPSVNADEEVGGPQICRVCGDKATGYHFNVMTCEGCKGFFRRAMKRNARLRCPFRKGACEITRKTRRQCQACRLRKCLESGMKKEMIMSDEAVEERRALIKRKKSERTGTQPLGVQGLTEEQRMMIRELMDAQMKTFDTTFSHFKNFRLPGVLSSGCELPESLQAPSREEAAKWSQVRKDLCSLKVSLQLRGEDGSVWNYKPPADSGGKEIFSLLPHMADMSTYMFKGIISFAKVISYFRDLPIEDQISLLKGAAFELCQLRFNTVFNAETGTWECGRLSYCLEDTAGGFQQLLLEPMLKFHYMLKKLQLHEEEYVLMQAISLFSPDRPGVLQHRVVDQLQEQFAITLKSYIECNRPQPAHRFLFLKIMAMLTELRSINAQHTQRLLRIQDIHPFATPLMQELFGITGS
human Thyroid Receptor alpha (THRa1), THRA (gene 7067), sequence (P10827 whole entry, looked up, the tested form may be a part): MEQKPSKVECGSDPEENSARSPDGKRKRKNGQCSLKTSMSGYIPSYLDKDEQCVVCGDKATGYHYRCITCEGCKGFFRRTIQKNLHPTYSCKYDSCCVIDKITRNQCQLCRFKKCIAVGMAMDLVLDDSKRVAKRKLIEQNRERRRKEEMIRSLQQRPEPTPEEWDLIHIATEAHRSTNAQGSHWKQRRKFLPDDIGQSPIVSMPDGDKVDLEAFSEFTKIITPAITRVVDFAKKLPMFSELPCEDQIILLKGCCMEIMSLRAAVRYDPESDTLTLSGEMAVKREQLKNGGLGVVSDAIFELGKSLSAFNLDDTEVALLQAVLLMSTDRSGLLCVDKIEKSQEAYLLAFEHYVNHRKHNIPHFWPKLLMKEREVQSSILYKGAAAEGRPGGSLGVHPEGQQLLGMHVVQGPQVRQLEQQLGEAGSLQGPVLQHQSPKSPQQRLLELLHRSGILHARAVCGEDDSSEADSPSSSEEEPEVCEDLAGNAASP

CCc1c(Br)c(Br)c(Br)c(Br)c1Br
active: [1] 20 µM | [7] 7.09 µM | [11] 5.94 µM
inactive: [2] | [3] | [4] | [5] | [6] | [8] | [9] | [10] | [12] | [13] | [14] | [15] | [16] | [17]

CCc1ccc(C(c2ccc(CC)cc2)C(Cl)Cl)cc1
active: [1] 14.1 µM | [6] 13.1 µM | [15] 12.9 µM | [16] 10.7 µM | [17] 11.8 µM
inactive: [2] | [3] | [18] | [19] | [10] | [11] | [12] | [13] | [14]

CC(=O)Nc1ccc(N=Nc2cc(C)ccc2O)cc1
active: [1] 20 µM | [6] 4.08 µM | [18] 32.3 µM | [12] 47.6 µM | [13] 0.463 µM | [17] 14.5 µM
inactive: [20] | [3] | [8] | [9] | [19] | [11] | [14] | [15] | [16]

FC(F)(F)C(F)(F)C(F)(F)C(F)(F)C(F)(F)CCI
active: [6] 30 µM | [18] 73 µM | [11] 35.9 µM
inactive: [1] | [2] | [3] | [4] | [6] | [7] | [8] | [9] | [19] | [10] | [12] | [13] | [14] | [15] | [16] | [17]

O=C(O)C(F)(F)C(F)(F)OC(F)(F)F
inactive: [1] | [20] | [3] | [4] | [5] | [6] | [18] | [7] | [8] | [9] | [19] | [12] | [13] | [14] | [15] | [16] | [17]

Nc1ccc([N+](=O)[O-])cc1O
inactive: [1] | [2] | [3] | [6] | [18] | [9] | [10] | [11] | [12] | [13] | [14] | [15] | [16] | [17]

C#C[C@]1(O)CC[C@H]2[C@@H]3CCc4cc(OC)ccc4[C@H]3CC[C@@]21C
active: [1] 2.22 µM | [6] 31.1 µM | [7] 4.66 µM | [14] 0.998 µM | [17] 31.2 µM
inactive: [20] | [3] | [4] | [18] | [8] | [10] | [11] | [12] | [13] | [15] | [16]

c1ccc(B(c2ccccc2)c2ccccc2)cc1
active: [18] 33.9 µM | [11] 100 µM
inactive: [2] | [10] | [12]

CCCCCCS
inactive: [20] | [2] | [5] | [18] | [7] | [8] | [19] | [10]
active: [11] 100 µM
